In PubChem BioAssay AID1159580 (chemical genetic matrix, 2015):
Where “and” joins values, the source holds several entries; their conditions need not be identical. Identical values can stand only once. The campaign covered roughly 5,500 compounds. About 2,000 (36%) were called active. Inconclusive results (about 18%) are left out. Cut-off read from the data, not from the text of the source: active = normalized growth mostly below about 0.91 (no sharp cut-off); inconclusive = no clear call, values can overlap the other calls; inactive = mostly above about 0.92. The list shows a part of the results.

Assay: chemical genetic growth profiling, strain panel (AID 1159580);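 note: tested at 20 µM; growth read once vehicle control cultures reached saturation at 30 °C; 1 = growth at the plate median or of vehicle wells; lower values mean less growth of the strain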
Conditions: S. cerevisiae deletion strains, growth OD

Measured: normalized growth

NCCc1c[nH]c2ccccc12
inactive: locus YAL013W, strain DEP1, hits give low values 0.983 and 0.988 | locus YAL021C, strain ccr4, hits give low values 0.967 | locus YAL026C, strain drs2, hits give low values 0.96 | locus YAL030W, strain snc1, hits give low values 0.969 | locus YAL040C, strain CLN3, hits give low values 1.08 | locus YBL061C, strain skt5, hits give low values 0.959 | locus YBR009C, strain hhf1, hits give low values 0.988 | locus YBR021W, strain FUR4, hits give low values 1.01 | locus YBR023C, strain chs3, hits give low values 0.945 | locus YBR171W, strain sec66, hits give low values 0.955 | locus YBR229C, strain ROT2, hits give low values 0.954 | locus YBR231C, strain swc5, hits give low values 0.962 | locus YBR279W, strain paf1, hits give low values 0.942 | locus YCL011C, strain gbp2, hits give low values 0.945 | locus YCL016C, strain dcc1, hits give low values 0.98 | locus YCL029C, strain bik1, hits give low values 0.994 | locus YCL061C, strain MRC1 (second series), hits give low values 0.998 | locus YCL061C, strain MRC1, hits give low values 0.967 | locus YCL069W, strain vba3, hits give low values 0.973 | locus YCR088W, strain abp1, hits give low values 0.967 | locus YDL005C, strain med2, hits give low values 0.974 | locus YDL035C, strain GPR1, hits give low values 0.977 | locus YDL040C, strain nat1, hits give low values 0.96 | locus YDL074C, strain BRE1, hits give low values 1 | locus YDL101C, strain DUN1, hits give low values 0.987 | locus YDL134C, strain PPH21, hits give low values 0.964 | locus YDL185W, strain tfp1, hits give low values 0.988 | locus YDL192W, strain arf1, hits give low values 0.985 | locus YDR001C, strain nth1, hits give low values 0.954 | locus YDR069C, strain doa4, hits give low values 0.913 | locus YDR101C, strain arx1, hits give low values 1.01 | locus YDR137W, strain rgp1, hits give low values 0.934 | locus YDR150W, strain NUM1, hits give low values 0.967 | locus YDR159W, strain sac3, hits give low values 0.925 | locus YDR162C, strain NBP2, hits give low values 0.954 | locus YDR195W, strain ref2 0.926 | locus YDR297W, strain sur2, hits give low values 0.967 | locus YDR318W, strain mcm21, hits give low values 0.999 | locus YDR334W, strain swr1, hits give low values 0.94 | locus YDR335W, strain msn5, hits give low values 0.961 | locus YDR363W, strain ESC2, hits give low values 0.975 | locus YDR388W, hits give low values 0.997 | locus YDR392W, strain spt3, hits give low values 1.01 | locus YDR502C, strain sam2, hits give low values 0.993 | locus YEL003W, strain gim4, hits give low values 0.978 | locus YEL037C, strain rad23, hits give low values 0.958 | locus YEL061C, strain CIN8 (second series), hits give low values 0.957 | locus YEL061C, strain CIN8, hits give low values 0.98 | locus YER002W, strain NOP16, hits give low values 0.99 | locus YER015W, strain faa2, hits give low values 0.975 | locus YER016W, strain bim1, hits give low values 0.964 | locus YER110C, hits give low values 0.967 | locus YER111C, strain swi4, hits give low values 0.973 | locus YER155C, strain BEM2 (second series), hits give low values 0.923 | locus YER155C, strain BEM2, hits give low values 0.998 | locus YER167W, strain BCK2, hits give low values 0.982 | locus YFR010W, strain ubp6, hits give low values 0.951 | locus YGL078C, strain dbp3, hits give low values 0.98 | locus YGL086W, strain mad1, hits give low values 0.966 | locus YGL167C, strain pmr1, hits give low values 0.939 | locus YGL173C, strain kem1, hits give low values 0.992 | locus YGL227W, strain vid30, hits give low values 0.937 | locus YGL240W, strain doc1, hits give low values 0.964 | locus YGL248W, strain PDE1, hits give low values 0.983 | locus YGL253W, strain hxk2, hits give low values 0.952 | locus YGR078C, strain PAC10, hits give low values 1.01 and 0.994 | locus YGR135W, strain pre9, hits give low values 0.989 | locus YGR229C, strain SMI1, hits give low values 1.01 | locus YGR252W, strain gcn5, hits give low values 0.911 | locus YHR013C, strain ard1, hits give low values 0.949 | locus YHR027C, strain rpn1, hits give low values 0.962 | locus YHR030C, strain SLT2, hits give low values 0.987 and 0.959 | locus YHR079C, strain IRE1 (second series), hits give low values 0.998 | locus YHR079C, strain IRE1, hits give low values 0.957 | locus YHR094C, strain hxt1, hits give low values 0.994 | locus YHR129C, strain ARP1, hits give low values 1 | locus YHR142W, strain chs7, hits give low values 0.965 | locus YHR200W, strain rpn10, hits give low values 1 | locus YIL066C, strain RNR3, hits give low values 0.985 | locus YIL073C, strain SPO22, hits give low values 0.959 | locus YIL125W, strain kgd1, hits give low values 0.983 | locus YIR030C, strain dcg1, hits give low values 0.981 | locus YJL092W, strain hpr5, hits give low values 0.963 | locus YJL095W, strain BCK1 (second series), hits give low values 0.96 | locus YJL095W, strain BCK1, hits give low values 1.03 and 0.994 | locus YJL115W, strain asf1, hits give low values 0.961 | locus YJL129C, strain trk1, hits give low values 0.963 | locus YJL134W, strain LCB3, hits give low values 0.984 | locus YJL154C, strain vps35, hits give low values 0.948 | locus YJL164C, strain tpk1, hits give low values 0.989 | locus YJL166W, strain qcr8, hits give low values 0.938 | locus YJL168C, strain set2, hits give low values 1 | locus YJL187C, strain SWE1 (second series), hits give low values 1 | locus YJL187C, strain SWE1, hits give low values 0.967 | locus YJR043C, strain POL32, hits give low values 1.02 | locus YJR066W, strain TOR1, hits give low values 0.926
